Bioassay records from PubChem.
PREPL inh = inhibits the human prolyl oligopeptidase-like enzyme | Q4J6C6 | recombinant PREPL, fluorescence polarization activity-based probe | inhibition, % at 5.96 µM | actives 0.68% (n = 320,000) | AID 2751; in the data active means inhibition above about 43%
NadD inh = NadD (S. aureus) enzyme inhibition | inhibition, % at 20 µM | purified NadD enzyme, colorimetric absorbance read-out | actives 0.78% (n = 360,000); in the data active means inhibition above about 26%
PP1 counter = PP1-alpha (human) inhibition in PP5 counter-screen; P62136; inhibition, % at 6.7 µM; actives 0.9% (n = 320,000); purified PP1alpha, OMFP fluorescence;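 active means inhibition above the mean inhibition of all tested compounds plus 3 SD, computed separately for each screening campaign, cut at about 15% in these data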
Target sequence (P62136 whole entry, looked up): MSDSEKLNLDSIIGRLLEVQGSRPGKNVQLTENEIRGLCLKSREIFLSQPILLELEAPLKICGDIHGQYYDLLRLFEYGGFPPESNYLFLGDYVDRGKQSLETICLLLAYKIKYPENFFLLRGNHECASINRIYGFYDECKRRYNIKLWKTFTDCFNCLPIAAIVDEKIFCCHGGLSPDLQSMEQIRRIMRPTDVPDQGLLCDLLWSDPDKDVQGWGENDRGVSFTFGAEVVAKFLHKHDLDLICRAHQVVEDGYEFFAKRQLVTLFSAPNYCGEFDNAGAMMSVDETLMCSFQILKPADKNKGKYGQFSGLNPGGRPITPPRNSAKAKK
PP5 inh = blocks human protein phosphatase 5 activity; purified PP5c, OMFP substrate fluorescence; inhibition, % at 6.7 µM; actives 0.18% (n = 320,000); AID 1987;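 active means inhibition above the campaign's mean inhibition across all tested compounds plus 3 SD, cut at about 9.5% in these data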
Rpn11 block = blocks the human proteasome subunit Rpn11. actives 0.59% (n = 360,000). inhibition, % at 20 µM. AID 588493. O00487. human 26S proteasome, Ub4-pepOG fluorescence polarization; 20S core pre-blocked with epoxomicin;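 active means inhibition at 20 µM, scaled to each plate's controls, above about 33%, limit read from the data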
Target sequence (O00487 whole entry, looked up): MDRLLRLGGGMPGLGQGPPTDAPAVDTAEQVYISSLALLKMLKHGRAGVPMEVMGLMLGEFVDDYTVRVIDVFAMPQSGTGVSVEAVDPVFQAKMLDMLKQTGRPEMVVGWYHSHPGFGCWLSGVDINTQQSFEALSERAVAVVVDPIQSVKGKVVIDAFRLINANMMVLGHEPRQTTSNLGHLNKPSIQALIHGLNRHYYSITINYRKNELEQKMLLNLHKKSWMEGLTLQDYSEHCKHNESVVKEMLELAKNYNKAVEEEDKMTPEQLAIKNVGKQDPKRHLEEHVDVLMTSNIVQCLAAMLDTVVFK
Each line names hits and unclear results; the compound was inactive in the other large screens. Shown are actives, neighbours in structure and some others; about 2.4% of the full set was active somewhere.

Cc1ccc(C(=O)N/C(=C\c2ccc([N+](=O)[O-])cc2)C(=O)NCCc2ccccc2)cc1	PP1 counter 17
COc1ccc(C(=O)Nn2c(SCc3ccc([N+](=O)[O-])cc3)nc3ccccc3c2=O)cc1	NadD inh 33.3
Nn1c(SCC(=O)NC2CCCC2)nnc1C(F)(F)F	none (no result: PREPL inh, PP1 counter, PP5 inh)
COCCN(C(=O)C1CC(=O)N(Cc2ccccc2)C1)c1nc(-c2ccc([N+](=O)[O-])cc2)cs1 (centres undefined)	PP1 counter 17
O=C(O)CC(CC(=O)NCC(O)c1ccccc1)c1ccccc1 (centres undefined)	none
COc1ccc(-c2cc(C)nc(SCc3cccc(C(=O)O)c3)n2)cc1	none
COc1ccc(S(=O)(=O)N(C)C[C@H]2Oc3c(NS(=O)(=O)c4cn(C)cn4)cccc3C(=O)N([C@H](C)CO)C[C@@H]2C)cc1	none (no result: PP1 counter, PP5 inh)
Cc1cccc(NC(=O)c2cc(NC(=O)c3ccco3)ccc2N2CCCCC2)c1	none
COc1ccc(NC(=O)Cn2nnc(C(=O)NCc3ccc(C)cc3)c2N)cc1OC	none
Cc1ccc2nc(CSc3nc(C)cc(C)c3C#N)[nH]c2c1	PREPL inh 58
Nc1nc2nc(SCC(=O)N3CCCc4ccccc43)[nH]c2c(=O)[nH]1	PP1 counter 15 (no result: NadD inh, Rpn11 block)
Cc1cccc(Cc2cnc(NC(=O)CN3C(=O)/C(=C/c4ccccc4)SC3=S)s2)c1	NadD inh 31
Cc1ccc2nc(Cl)c(C3CC(c4cccs4)=NN3C(=O)CCC(=O)O)cc2c1 (centres undefined)	none
Cc1ccc2c(c1)C(=O)C(=O)N2CCCOc1ccccc1C	PP1 counter 15.4
CCCCN(C(C)=O)c1ccc(S(=O)(=O)NC2=NCCCCC2)cc1NC(C)=O	none (no result: PP1 counter, PP5 inh)
CCCCCC(=O)N1C[C@@H](n2cc(-c3ccc(F)cc3)nn2)[C@H](O)C[C@@H]1c1ccc(C)cc1	none (no result: PREPL inh, PP1 counter, PP5 inh)
O=C1c2cc(Br)ccc2N(Cc2ccc(Br)cc2)S(=O)(=O)C1c1cc(Cl)c(Cl)cc1[N+](=O)[O-] (centres undefined)	NadD inh 32 (no result: PP1 counter, PP5 inh)
CC(C)OC(=O)/C(C#N)=C/c1ccc(-c2ccc(SC(F)F)cc2)o1	Rpn11 block 57
O=C(OCc1ccc([N+](=O)[O-])cc1)C1CC(=O)N(Cc2ccccc2)C1 (centres undefined)	none (no result: PP1 counter, PP5 inh)
O=C1c2ccccc2-c2onc3ccc(NCCCn4ccnc4)c1c23	PREPL inh 110 (no result: NadD inh, Rpn11 block)
CCOc1ccc(CCN2C(=O)C(=O)N([C@@H](CC(C)C)CN3CCC[C@@H]3CN3C(=O)C(=O)NC[C@@H]3Cc3ccccc3)C[C@@H]2Cc2ccc(O)cc2)cc1	none (no result: PREPL inh, PP1 counter, PP5 inh)
CCOc1ccc(-n2c(SCc3ccc(C#N)cc3)nnc2-c2cccnc2)cc1	none
Cc1ccc(-c2nc3cc(C)c(Br)c(C)n3c2Cc2cccc(Cl)c2)cc1	none (no result: PREPL inh, PP1 counter, PP5 inh, Rpn11 block)
CC(=O)C1=C(O)C(=O)N(c2ccc(Br)cc2)C1c1cccc(F)c1 (centres undefined)	PP1 counter 15.7
O=C(/C=C/c1cn(CC(O)CN2CCCCC2)c2ccccc12)c1ccccc1 (centres undefined)	Rpn11 block 42 (no result: PREPL inh, PP1 counter, PP5 inh)
Cc1cc(N=Nc2ccc(C)c(N=Nc3cc(C)c(N)cc3N)c2)c(N)cc1N	PREPL inh 69.9, NadD inh 29.8
O=C(Nc1ccc(C(F)(F)F)cc1)c1ccc(NC(=O)C2CCCO2)cc1 (centres undefined)	Rpn11 block 94
Cc1ccc(/C=C2\SC(=S)N(CCC(=O)NNC(=O)c3ccccc3O)C2=O)cc1	NadD inh 38
Cc1cc(-c2csc(N)n2)c(C)n1-c1ccc(Cl)c(Cl)c1	NadD inh 36, PP1 counter 17
c1cc2c3c(cccc3c1)NC1(CCC3(CC1)Nc1cccc4cccc(c14)N3)N2	NadD inh 50.8
COc1ccc(CCNC(=O)c2cc3c(=O)n4ccccc4nc3n(CCN3CCOCC3)c2=N)cc1	none
CC(=O)Nc1ccc(OCC(=O)Nc2ccc(Cl)c(S(=O)(=O)N3CCOCC3)c2)cc1	none (no result: PP1 counter, PP5 inh)
CC(Sc1cnc2ccccc2n1)C(=O)O (centres undefined)	PP1 counter 18
CN(C)c1ccc(/C=C(\C#N)C(=O)Nc2nc3c(s2)CCN(Cc2ccccc2)C3)cc1	NadD inh 33 (not shown: Rpn11 block)
Cc1cccc(NC(=O)CSCC(=O)N(C)Cc2c(F)cccc2Cl)c1	none
COc1ccc(NC(=O)c2cccc3c2C(=O)c2ccc(-c4ccc(F)cc4OCc4ccccc4)cc2S3(=O)=O)cc1	NadD inh 30 (no result: PP1 counter, PP5 inh)
CNC(=O)OCc1cocc1COC(=O)NC	none (no result: PREPL inh, PP1 counter, PP5 inh, Rpn11 block)
O=C(CN1C(=O)/C(=C/c2ccccc2)SC1=S)NNC(=O)c1ccccc1O	NadD inh 37
OC(c1ccc(F)c(F)c1)c1nc(-c2ccc(Cl)cc2)cs1 (centres undefined)	none (no result: PREPL inh, PP1 counter, PP5 inh)
CC(/C=C1\SC(=S)N(NC(=O)c2ccc(C)cc2)C1=O)=C\c1ccccc1	NadD inh 30
O[C@H]1CN(CC2CCCCC2)[C@@H](c2ccc(Cl)cc2)C[C@@H]1n1cc(C2CC2)nn1	none (no result: PREPL inh, PP1 counter, PP5 inh)
O=C(O)CN1C(=O)/C(=C\c2cc(Br)ccc2OCc2ccc(F)cc2)SC1=S	PP1 counter 17.0
O=[N+]([O-])c1ccc(/C=N/Nc2nc(N3CCCCC3)nc(N3CCCCC3)n2)cc1	none
Oc1ccc(CN2CCc3ccccc3C2)c2cccnc12	PREPL inh 45.3, PP1 counter 15.2
CC(C)C[C@H]1CNC(=S)N1C[C@H]1CCCN1C[C@H](Cc1ccc(O)cc1)N1C[C@H](Cc2ccccc2)N(CC2CCCCCC2)C1=S	none (no result: PREPL inh, PP1 counter, PP5 inh)
COc1cc(CC(=O)Nc2sccc2C(N)=O)cc(OC)c1OC	none (not shown: Rpn11 block)
CCOC(=O)C1=C(c2ccccc2)N=c2s/c(=C\c3cc(OC)c(OC)c(OC)c3)c(=O)n2C1c1cccs1 (centres undefined)	none
Oc1cc(CNCc2ccccc2)c(O)cc1CNCc1ccccc1	NadD inh 57.3 (no result: PREPL inh, PP1 counter, PP5 inh)
COc1ccc(OCc2nnc(SCC(=O)Nc3cccc(C(C)=O)c3)o2)cc1	none
Cc1nc(N2CCC(C)CC2)c2oc3ccccc3c2n1	none
O=C(NCCc1ccccc1)C1CCC(CNS(=O)(=O)c2ccccc2)CC1 (centres undefined)	PP1 counter 16
COc1cccc2c1C(=O)c1c(O)c3c(c(O)c1C2=O)C[C@@](O)(C(C)=O)C[C@@H]3O[C@H]1C[C@H](N)[C@H](O)[C@H](C)O1	none (no result: PREPL inh, PP1 counter, PP5 inh)
CC(/C=C1\SC(=S)N(NS(=O)(=O)c2ccc(C)cc2)C1=O)=C\c1ccccc1	PP1 counter 16
Cc1ccc(/C=C2\SC(=S)N(CCC(=O)NNC(=O)c3ccc(O)cc3)C2=O)cc1	NadD inh 45
O=c1[nH]n2c(=O)c3c([nH]c2c1N=Nc1cccc(Cl)c1)CCC3	PP1 counter 17
Cc1cc(O)c2c(c1O)C(=O)[C@]13C(=C2O)C(=O)[C@@H]2[C@@H](O)[C@H]1[C@@H]1[C@H](O)[C@H]3C(=O)C3=C(O)c4c(O)cc(C)c(O)c4C(=O)[C@]312	NadD inh 31.7, Rpn11 block 48.7 (no result: PP1 counter, PP5 inh)
N#Cc1ccc(Oc2ccc(S(=O)(=O)N3CCOCC3)cn2)cc1	none
COc1ccc(/C=C/c2nnc(NC(=O)CSc3ccc(C)cc3)s2)cc1	none
O=C1NN(c2cccc(Br)c2)C(=O)/C1=C/c1ccc(-c2cc([N+](=O)[O-])ccc2O)o1	NadD inh 70
CC(=O)NCCc1ccc(S(=O)(=O)NCc2ccc3c(c2)OCO3)cc1	none
